Assay outcomes as filed in PubChem BioAssay.
Lmaj promast: Leishmania major promastigote growth inhibition. Leishmania major promastigotes, resazurin fluorescence viability. inhibition, % at 10 µM. 9% of 200,000 active. AID 1063; in the data active = inhibition above about 50%;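 note: promastigotes grown with compound for 44 hours at 28 °C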
ROMK primary: modulates human ROMK potassium channel activity; P48048; Tet-inducible ROMK, thallium flux fluorescence; actives lie on both sides; B-score at 10 µM; 2% of 130,000 active;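 active = signal ratio slope over the read window, or its plate-corrected B-score, at least 3 SD from the plate mean, either direction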;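 note: B-score of the F/F0 ratio slope over 7 to 12 s after thallium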
Target sequence (P48048 whole entry, looked up): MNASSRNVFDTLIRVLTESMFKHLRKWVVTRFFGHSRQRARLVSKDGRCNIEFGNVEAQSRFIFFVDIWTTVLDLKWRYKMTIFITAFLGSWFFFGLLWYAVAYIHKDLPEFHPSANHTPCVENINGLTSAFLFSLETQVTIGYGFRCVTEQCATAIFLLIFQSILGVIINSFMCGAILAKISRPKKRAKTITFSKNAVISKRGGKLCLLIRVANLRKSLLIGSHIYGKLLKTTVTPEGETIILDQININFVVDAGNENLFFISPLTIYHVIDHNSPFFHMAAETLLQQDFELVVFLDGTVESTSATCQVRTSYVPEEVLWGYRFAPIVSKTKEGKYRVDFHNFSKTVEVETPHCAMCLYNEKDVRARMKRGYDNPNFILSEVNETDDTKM
Insulin prom inh: TRM-6 insulin promoter activity inhibition. TRM-6 cells (human fetal islet line), insulin promoter-eGFP reporter, imaging; reporter expression induced with tamoxifen. inhibition, % at 2 µM. 0.9% of 130,000 active;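 active = inhibition above the mean plus 3 SD, with well images judged a real hit on visual review, cut at about 60% in these data, passing the limit was not always enough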
Insulin prom up: MIN6 insulin promoter up-regulation | z-score at 5 µM | MIN6 insulin promoter-GFP reporter, high-content imaging; stronger effect = higher value | AID 1625 | 0.3% of 190,000 active;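 active = z-score above 3 at 5 µM with at least 500 cells counted in the well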
WT yeast gro inh: growth inhibition of WT yeast, mitochondrial fusion screen; mitochondrial fusion phenotypic screen, WT strain; inhibition, % at 10 µM; 2.1% of 190,000 active; in the data active = inhibition above about 58%; tested in S. cerevisiae
KCC2 mod: modulators of human KCC2 chloride dependent transport; 2.2% of 190,000 active; KCC2 cells, thallium flux FluoZin-2 fluorescence; Q9H2X9; B-score of Tl+ flux slope (higher = more flux/activation; lower = inhibition) at 10 µM; AID 1456;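 active = thallium flux slope and its plate-corrected score both differing from the plate sample mean at a set confidence after two filtering rounds, in either direction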;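 note: slope of fluorescence scaled to starting intensity during 10 to 20 s after thallium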
* marks the source's active call; other numbers are inactive results; . = no result shown. In the library only some 12% were active in any assay of this set; here they are far more common.

SMILES	Lmaj promast	ROMK primary	Insulin prom inh	Insulin prom up	WT yeast gro inh	KCC2 mod
Clc1ncnc2scc(C3COc4ccccc4O3)c12 (stereo not given)	71.2*	-1.72	12.5	.	-19.8	0.668
CC1=C(C)/C(=N/OC(=O)c2cccc([N+](=O)[O-])c2)C=CC1=O	100.5*	0.0567	52.4	.	-15.4	0.44
CCOC(=O)C1CCCN(c2c(NCCN(CC)c3ccccc3)c(=O)c2=O)C1 (stereo not given)	-1.1	.	.	-0.58	-3.1	0.461
Cc1ccccc1OCCNc1cc(N2CCNCC2)ccc1[N+](=O)[O-]	100.3*	-2.9	5.0	-1.04	32.9	.
CNC(=S)N1N=C(c2ccc(C)cc2)CC1c1ccc(N(C)C)cc1 (stereo not given)	7.7	0.317	16.7	0.9	40.4	0.415
COc1ccc(/C=C(\C#N)C(=O)OC2CCOC2=O)cc1 (stereo not given)	-3.8	-0.107	.	-0.7	-11.1	1.25
COc1ccc(CNc2oc(-c3ccccc3)nc2C#N)cc1	-8.8	.	-28.6	-0.84	25.8	-0.166
CCCCN(CC)Cc1ccc(CNC(=O)Nc2ccc(OCC)cc2)o1	99.1*	0.0698	-41.7	0.79	-11.7	0.79
CC(C)Cc1nc2oc3c(NCC4CCCO4)ncnc3c2c2c1CCC2 (stereo not given)	42.3	.	.	-4.07	4.1	-1.36
COC(=O)c1sc(-c2ccc(Cl)cc2)cc1NC(=O)COCC(=O)O	.	1.76	.	-0.68	.	0.297
Cc1cc(C)c2c(c1)/C(=N/NC(=S)Nc1ccc(F)cc1)CCC2	1.2	2.29	5.5	0.06	20.7	2.87*
CC(=O)Nc1cccc(C(=O)NCC2(N3CCCCC3)CCCCC2)c1	0.1	1.93	.	-0.37	-9.7	0.215
COC(=O)N/N=C1\CCCc2c(C)cc(C)cc21	7.4	.	-28.6	0.4	-1.6	0.714
CCCCCC(=O)Nc1ccc(Cl)cn1	-3.2	0	.	.	0.8	0.0512
CC(C)CC(=O)NC(Nc1ccccc1F)C(Cl)(Cl)Cl (stereo not given)	63.0*	-0.556	.	0.21	-3.4	-0.0602
CCOC(=O)C1=NNC(C(=O)c2ccccc2)C1c1ccc(Cl)cc1 (stereo not given)	.	-2	.	0.08	.	-1.25
CC(=O)C(N=Nc1ccccc1)(Sc1nnc(-c2ccccc2)n1-c1ccccc1)C(=O)Nc1ccccc1 (stereo not given)	78.1*	.	.	0.35	27.7	0.248
FC(F)(F)c1cnc(N2CCC(=NOCc3ccc(Cl)cc3)CC2)c(Cl)c1	-10.3	-0.0828	.	-0.4	63.2*	.
CC(C)Nc1nc(Oc2ccc(Cl)cc2Cl)cc(C(F)(F)F)n1	-2.6	.	35.5	1.03	38.0	.
CC(=O)Nc1ccc(C(=O)NNC(=O)c2cc([N+](=O)[O-])cc([N+](=O)[O-])c2)cc1	-10.3	0.734	.	0.02	-4.0	0.115
COc1cccc(C(c2nnnn2Cc2ccco2)N2CCN(c3cccc(C)c3C)CC2)c1OC (stereo not given)	58.3*	.	16.1	-2.14	54.8	-0.0224
OCC1(Cc2cccc(C(F)(F)F)c2)CCN(Cc2cc(F)cc(F)c2)CC1	85.7*	-0.19	.	-0.19	69.3*	-0.344
CN(C)CCC1CCN(c2cc(C#N)c(C#N)cc2[N+](=O)[O-])CC1	55.2*	0.149	.	-0.18	-1.9	0.0529
CC(CCc1ccccc1)NC(=O)CNC(=S)N(Cc1cccs1)C1CCCC1 (stereo not given)	50.8*	-1.71	-50.0	-0.74	28.2	-2.08
CCOc1ccc(N2C(=O)CC(Sc3ncccn3)C2=O)cc1 (stereo not given)	1.9	.	-11.1	.	11.1	0.00913
SMILES	Lmaj promast	ROMK primary	Insulin prom inh	Insulin prom up	WT yeast gro inh	KCC2 mod
N#CC1=C(Nc2ccccc2)SC=C(c2ccccc2)N=C1N1CCOCC1	-0.3	-0.0017	0.0	1.32	4.1	0.806
COc1ccc(C(NC(=O)C(C)C)c2c(O)ccc3ccccc23)cc1 (stereo not given)	96.3*	-0.123	-66.7	-0.19	-22.4	0.124
Cc1ccccc1SCc1noc(C(=O)NC(C)C)c1C(=O)O	-0.1	.	-51.4	3.02*	-5.7	-0.66
COc1ccc(-n2cc(CNCC3CCOCC3)c(-c3cccc(F)c3)n2)cc1	86.8*	0.0271	.	0.32	8.3	0.616
COc1ccc(/C=N/Nc2nc(NCc3ccco3)nc(Nc3ccc(OC)cc3)n2)cc1	77.2*	0.301	7.7	-0.22	28.0	0.0978
Cc1ccccc1NC(=S)N(CCN(C)C)C(C)c1ccco1 (stereo not given)	24.0	0	-27.8	-0.91	17.4	0.664
COc1cccc(NC(=S)N(Cc2ccco2)C(C)c2ccco2)c1 (stereo not given)	2.9	.	-10.0	0.18	7.0	-0.668
CCOC(=O)C1(CCCc2ccccc2)CCN(Cc2cnn(C)c2)CC1	76.7*	-1	.	-0.31	8.7	-1.12
CCS(=O)(=O)c1ccc2oc(SCC(=O)NC34CC5CC(CC(C5)C3)C4)nc2c1	38.7	0.0551	-33.3	.	-10.0	.
O=C(NCc1ccc2c(c1)OCO2)C1(S(=O)(=O)c2ccccc2)CC1	-1.8	.	93.3*	.	-26.3	.
Cc1ccc(N2CC(C(=O)Nc3nnc(SCC(=O)Nc4cc(C)on4)s3)CC2=O)cc1 (stereo not given)	59.6*	0.0446	35.7	-0.06	-2.3	0.0668
CC(C)NCC(O)COC1CCC(C(C)(C)C)CC1 (stereo not given)	90.2*	1	.	1.21	22.2	0.352
Cn1cc(Br)c(C(=O)NNC(=O)c2ccc(Cl)cc2)n1	52.1*	-0.369	-7.4	-0.05	-16.1	0.664
O=[N+]([O-])c1ccc(OC/C=C2\Oc3ccc([N+](=O)[O-])cc3C2N2CCOCC2)cc1 (stereo not given)	47.9	.	13.0	-0.2	9.6	0.0796
O=C(NNc1cccc(Cl)n1)Nc1ccccc1Cl	-4.4	.	16.2	.	-45.2	-0.282
CCN1/C(=C/c2ccc3cccc(C)c3[n+]2CC)Sc2ccccc21	100.6*	.	-233.3	.	62.5*	.
COc1ccccc1CCNC(=O)c1ccoc1C	-3.7	.	2.6	0.19	-3.3	-0.943
Cc1cccc(-n2nnc(C(=O)NC3CCCc4ccccc43)c2N)c1 (stereo not given)	13.9	-0.548	.	.	50.8	-0.0497
CCc1ccc(NC(=O)N(CCN(C)C)C(C)c2cccnc2)cc1 (stereo not given)	0.6	.	.	0.32	-6.8	-0.047
Cc1cc(=O)n2[nH]c(N)c(N=Nc3ccccc3)c2n1	5.3	.	3.3	0.2	-10.1	0.441
CCOC(=O)Cn1c(=O)oc2ccc(C)cc21	-9.0	0.146	-10.5	0.64	0.0	0.883
COc1cc2cc(CN(Cc3cccs3)C(=S)Nc3ccccc3)c(=O)[nH]c2cc1OC	81.3*	0.191	-46.1	.	7.2	-0.922
COc1cc(/C=N/Nc2ccc3ccccc3c2)ccc1OC(=O)c1ccco1	87.8*	.	.	0.04	53.4	-0.0121
O=C(O)CC1S/C(=N/N=C/c2ccc(Br)cc2)N(c2ccccc2)C1=O (stereo not given)	3.9	0.348	.	-0.4	-5.6	-0.41
C/C(=N\NC(=O)c1ccccc1O)c1ccc(Br)s1	19.7	0.00793	16.2	1.25	65.9*	10.9*
CCCCn1c(SCC(=O)N2c3ccccc3Sc3ccccc32)nc2c1c(=O)n(C)c(=O)n2C	77.7*	.	-66.7	-1.08	10.9	-1.15
